This passage reports Potency results from PubChem BioAssay AID588342 (National Center for Advancing Translational Sciences (NCATS), 2011).

The campaign covered roughly 360,000 compounds. About 25,000 (6.9%) were called active. Not shown: some 9% with an inconclusive outcome. Calls follow the shape of the dose curve; as a rule, active = well fitted inhibition curve with a large enough effect; inconclusive = small, poorly fitted or top-dose-only effect; inactive = flat fitted curve, though single readings scatter. The list comes from a sample in which actives are over-represented; it also holds similar structures and randomly drawn compounds. Where a call stands in place of a potency, no number is given.
Potency is read from the fitted curve at half-maximal effect.

The target of this experiment is Luciferin 4-monooxygenase (Photinus pyralis) (UniProt P08659). The experiment in a line: qHTS profiling assay for firefly luciferase inhibitor/activator using purifed enzyme and Km concentrations of substrates (counterscreen for miR-21 project). Also: nearly all actives have a fitted effect of over 55% in size. The following applies: purified FLuc, luminescence inhibition; series mostly up to 57.5 µM. The procedure, abridged: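 Purified P. pyralis luciferase, 10 nM final, with Km-level 10 uM D-luciferin and 10 uM ATP in 50 mM Tris acetate pH 7.5, 10 mM Mg acetate, 0.01% Tween-20, 0.05% BSA; 6-point qHTS titration about 60 µM downward; luminescence read.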
Sequence of Luciferin 4-monooxygenase (Photinus pyralis) (P08659 whole entry, looked up): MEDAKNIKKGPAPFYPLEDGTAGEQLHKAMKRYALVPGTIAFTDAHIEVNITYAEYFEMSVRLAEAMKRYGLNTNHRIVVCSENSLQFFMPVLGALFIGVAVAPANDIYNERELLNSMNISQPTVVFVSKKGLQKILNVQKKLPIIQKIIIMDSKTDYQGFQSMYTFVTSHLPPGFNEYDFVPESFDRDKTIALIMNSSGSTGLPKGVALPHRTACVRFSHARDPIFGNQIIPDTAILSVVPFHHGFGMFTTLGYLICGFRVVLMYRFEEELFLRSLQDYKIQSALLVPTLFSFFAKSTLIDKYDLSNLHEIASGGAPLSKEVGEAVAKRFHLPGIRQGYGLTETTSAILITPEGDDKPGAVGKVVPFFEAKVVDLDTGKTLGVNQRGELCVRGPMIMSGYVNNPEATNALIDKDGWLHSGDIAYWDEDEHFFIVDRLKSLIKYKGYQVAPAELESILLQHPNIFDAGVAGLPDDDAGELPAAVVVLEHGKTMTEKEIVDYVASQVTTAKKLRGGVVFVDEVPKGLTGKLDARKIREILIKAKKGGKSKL
In general terms: qHTS replaces the single test concentration by a dilution series.
Turning to `Cc1nc2ccc(NC(=O)C(F)(F)F)cc2o1`, the Potency entry was “inactive”. For `Cn1c(NN)nc2sc3c(c2c1=O)CCC3` the value was “inactive”. In the case of `CCC1=[N+]([O-])C(C)(/C(C)=N\O)N(O)C1(C)C` (centres undefined), the Potency result is “inactive”. Take `CCc1ccc(NC(=O)Cn2ncn3c(cc4ccccc43)c2=O)cc1`: the Potency entry is “inactive”. Regarding `O=C(CN1C2CCC1CC(NC(=O)C1CC1)C2)NCc1ccccc1` (centres undefined), the Potency entry was “inactive”. Under `CCn1c(/C=N/NC(=O)c2ccc(OC)cc2)nc2ccccc21` stands 13.5 µM (active); under `C/C(=N\NC(=O)Cc1ccc(Cl)cc1)c1ccccn1`, “inactive”; under `COc1ccc(-c2nc(Cn3c(=O)cc(C)c4c(C)nn(-c5ccccc5)c43)c(C)o2)c(OC)c1`, “inactive”. Consider `CN(C)c1nc(N)nc(Cn2nnc(-c3ccc(C(F)(F)F)cc3)n2)n1`, for which the Potency entry was “inactive”.

`CCOc1ccc(NC(=O)c2ccc(NC(=O)COC(=O)c3ccc(NC(=O)CC#N)cc3)cc2)cc1`: the Potency entry was “inactive”. Under `CCOc1ccc(NC(=O)c2c(NCc3cccc(OC)c3OC)sc3c2CCC3)cc1` stands “inactive”; under `O=C(CN(c1ccccc1)S(=O)(=O)c1ccc(Cl)cc1)Nc1ccccc1C(=O)N1CCCC1`, “inactive”; under `O=C(CN1CCN(c2ccccn2)CC1)N1CCc2ccccc21`, “inactive”. As to `O=C(Nc1nsc(-c2ccccc2)n1)c1ccncc1`, the Potency was 19 µM (active). As for `Cc1ccc(Sc2cc(C(=O)c3ccccc3C(=O)O)ccc2[N+](=O)[O-])cc1`, the Potency result is “inactive”. Regarding `COc1cccc(-c2cc(C(=O)N3CCN(c4ccccc4OC)CC3)no2)c1`, the Potency entry is “inactive”.

As to `COc1cc(OC)c(NC(=O)c2nc(-c3ccncc3)no2)cc1Cl`, the Potency entry was “inactive”.

In the case of `c1ccc(CNc2ncnc3[nH]ncc23)cc1`, the Potency entry is “inactive”. As for `Cc1ccc(COC(=O)CN2C(=O)NC3(CCCC3)C2=O)cc1`, the Potency entry is “inactive”.

Regarding `O=C(Cc1ccccc1)N/N=C/c1ccc(Cl)cc1Cl`, the Potency result was “inactive”. With `Cc1cc(C)nc(SCC(=O)c2ccc(Cl)cc2)n1`, the Potency result was “inactive”. Turning to `COc1cc(Cl)ccc1OCc1cc(C(=O)N2CC[C@@H]3CCCC[C@H]3C2)no1`, the Potency was 23.9 µM (active).

Take `CCCCCCCCCCCCCCCC(=O)OC/C=C(C)/C=C/C=C(C)/C=C/C1=C(C)CCCC1(C)C`: the Potency entry is “inactive”. On to `CCOC(=O)C(Cc1ccccc1)NC(=O)CCc1c(C)nc2c(c(C)nn2-c2ccc(C)c(C)c2)c1C` (centres undefined), for which the Potency result was “inactive”. Under `Cc1cc(CN(C)C(=O)c2cc(COc3ccc(C)c(C)c3)on2)n[nH]1` stands 2.39 µM (active); under `CCc1ccc(N2C(=O)CN(S(=O)(=O)CC)CC2(C)C(=O)NC2CCCCC2)cc1` (centres undefined), “inactive”; under `Cc1cc(C)cc(OCC(=O)NNC(=O)CCN2C(=O)c3ccccc3C2=O)c1`, “inactive”. As for `CCOCCCNC(=O)c1ccc(CS(=O)(=O)c2cccc(C(F)(F)F)c2)o1`, the Potency entry is “inactive”. For `Cc1cc(C)n(C(=O)c2ccc(S(=O)(=O)N3CCCC3)cc2)n1` the value was “inactive”; for `COCc1c(C(=O)OCC(=O)Nc2ccc(OC(F)F)cc2)oc2ccccc12`, “inactive”; for `CC1Cc2ccccc2N1S(=O)(=O)c1cccc(C(=O)NCC(c2ccco2)N2CCCC2)c1` (centres undefined), “inactive”. With `CCOc1ccc(NC(=O)CCc2c(C)nn(-c3ccc(N4CCCC4)nn3)c2C)cc1`, the Potency result was “inactive”. For the molecule `CC(C)CNC(=O)C(=O)Nc1ccc(N(C)C)cc1`, the Potency was 10.7 µM (active). For `CNC(=O)C(NC(=O)c1ccccc1)=C(C)C` the value was “inactive”; for `CCOC(=O)c1cccc(NC(=O)C(Cc2ccccc2)NS(=O)(=O)c2cccc3nsnc23)c1` (centres undefined), “inactive”.

As to `CCOc1cc(/C=C(/C#N)c2ccc(Cl)cc2)cc(Cl)c1OCC(=O)O`, the Potency was 3.79 µM (active). For `COc1cc(Cl)ccc1OCc1cc(C(=O)N(C)CCc2c(C)n[nH]c2C)no1` the value was “inactive”. Under `Cc1nc2ccccc2nc1N/N=C/c1ccc(O)cc1O` stands 12 µM (active); under `CC(CNC(=O)c1nnc(Cc2cccc(F)c2)o1)c1ccccc1` (centres undefined), “inactive”; under `Cc1cccc(NC(=O)CSc2nc3c(oc4ccccc43)c(=O)n2-c2ccc(F)cc2)c1`, “inactive”.

As to `CCCC(=O)Nc1cccc(NC(=S)NC(=O)C(C)Oc2ccc(Cl)cc2Cl)c1` (centres undefined), the Potency entry is “inactive”. For `COC(=O)CC1Oc2ccccc2-n2cc(-c3ccccc3)nc21` (centres undefined) the value was “inactive”.

On to `Cc1ccc(-n2c(CNc3ccc(F)cc3)nnc2SCC(=O)N2CCOCC2)cc1`, for which the Potency result was “inactive”. For `O=C(O)CCC(=O)Nc1ccc(OCC2CCCO2)cc1` (centres undefined) the value was “inactive”; for `CCc1nn(CC(=O)N2CCN(c3ccc(Cl)cc3)CC2)c(=O)c2cc3occc3n12`, “inactive”. For the molecule `COc1cc(/C=C(/NC(=O)c2ccc(Cl)cc2Cl)C(=O)O)cc(OC)c1OC`, the Potency result was “inactive”. On to `CC(=O)Nc1ccc(NC(=O)CCCc2nc(-c3ccc(C(C)(C)C)cc3)no2)cc1`, for which the Potency is 2.69 µM (active). For `Cc1cccc(Cn2c(CN3CCC(C(=O)NCc4ccccc4Cl)CC3)cc3ccccc32)c1` the value was “inactive”.

Consider `COc1ccccc1C1C(C(=O)N2CCCCC2)=C(C)Nc2nc3ccccc3n21` (centres undefined), for which the Potency result is “inactive”.

As to `Cc1csc(NC(=O)Nc2ccccc2[N+](=O)[O-])n1`, the Potency was 4.78 µM (active).

Turning to `Cc1ccc(Cl)cc1NC(=O)Cc1ccc(-n2c(C)nc3cccnc32)cc1`, the Potency result is “inactive”. As to `CCS(=O)(=O)c1nc(S(=O)(=O)c2ccc(C)cc2)c(NCc2ccc(Cl)cc2)s1`, the Potency result was “inactive”.

For `COc1cccc(NC(=O)c2nn(-c3ccc(OC)cc3OC)c(=O)c3ccccc23)c1`, the Potency entry is “inactive”. For `CCN(CC(=O)Nc1ccc(OC)cc1)C(=O)CSCc1ccc(C)cc1` the value was “inactive”. For `O=C(COC(=O)C1CC2CCCC(C1)C2=O)NC(=O)c1ccccc1` (centres undefined), the Potency entry is “inactive”. Take `CC(OC(=O)c1ccccc1N1C(=O)C2C3CCC(C3)C2C1=O)C(=O)c1ccccc1` (centres undefined): the Potency entry is “inactive”.

For `Cc1cnc(NC(=O)c2ccccn2)s1`, the Potency is 2.69 µM (active). `Cc1ncc(CC(=O)n2cc(C(=O)c3cc(Cl)ccc3O)cn2)s1`: the Potency result was “inactive”.

Consider `CCc1c(C)nc2cc(C)[nH]n2c1=O`, for which the Potency result was “inactive”.

On to `CCc1ccc(-c2cc3c(=O)n(CC(=O)NCCCN4CCN(Cc5ccccc5)CC4)nc(C)n3n2)cc1`, for which the Potency is 8.49 µM (active). Under `COc1ccc(N2CCN(C(=O)c3ccc4c(Cl)c5c(nc4c3)CCCC5)CC2)cc1` stands “inactive”; under `O=c1cc(COc2cccc(C(F)(F)F)c2)nc2sc3c(n12)CCCC3`, “inactive”. For `COCCCNC(=O)c1ccc(NC(=O)c2nsc3ccccc23)cc1` the value was 16.9 µM (active); for `O=C(Nc1ccc(N2CCOCC2)cc1)c1ccc(-c2ccccc2[N+](=O)[O-])o1`, 3.38 µM (active); for `COc1ccc(C(=O)/C=C/c2ccc(-c3ccccc3)cc2)cc1CSCC(=O)O`, “inactive”. On to `CCCc1nc2c(c(=O)c3ccccc3n2C)c(=O)n1-c1cc(C)cc(C)c1`, for which the Potency was 15.1 µM (active).

In the case of `O=C(Nc1cccnc1)c1cc(Cl)ccc1Cl`, the Potency entry is “inactive”. Take `CC(C)CCNC(=O)c1ccc2c(Cl)c3c(nc2c1)CCC3`: the Potency was 0.675 µM (active). For `O=C(NCCS(=O)(=O)N1CCN(c2ccc(F)cc2)CC1)c1ccccc1Br` the value was “inactive”.
